Compound activity as filed in PubChem BioAssay.
The entries come from a sample that favours hits as a whole.
BRCT inh green = qHTS Assay for Inhibitors of BRCT-Phosphoprotein Interaction (Green Fluorophore); Potency, µM (series often up to 76.9 µM), inactives show at the highest dose activity change, negative = inhibition, actives largely listed as inhibitors; BRCA1 BRCT-phosphopeptide binding, green fluorescence polarization; AID 875, 2007; 75,000 tested, 0.05% active; Breast cancer type 1 susceptibility protein (Homo sapiens), P38398;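 also: potency is read from the fitted curve at half-maximal effect; plate controls were peptide without protein for full effect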
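Compounds were incubated for 12 min at room temperature with a complex of 100 nM fluorescein-tagged pBACH1 decapeptide and 250 nM His-tagged BRCT protein. Buffer was phosphate pH 7.3 with EDTA, DTT and Tween 20. Disruption of binding lowers the polarization signal.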
ALOX15 inhib = qHTS Assay for Inhibitors of 15-hLO (15-human lipoxygenase); AID 887, 2007; 74,000 tested, 1.4% active; Polyunsaturated fatty acid lipoxygenase ALOX15 (Homo sapiens), P16050; Potency, µM (series often up to 57.1 µM), for inactives: at the top dose activity change, negative = inhibition, most hits filed as inhibitors; purified 15hLO-1, xylenol orange hydroperoxide absorbance; also: potency is read from the fitted curve at half-maximal effect; % is scaled to controls: 0 for no effect and ±100 for the full control effect; nearly all actives have a fitted effect of over 55% in size
Target sequence (P16050 whole entry, looked up): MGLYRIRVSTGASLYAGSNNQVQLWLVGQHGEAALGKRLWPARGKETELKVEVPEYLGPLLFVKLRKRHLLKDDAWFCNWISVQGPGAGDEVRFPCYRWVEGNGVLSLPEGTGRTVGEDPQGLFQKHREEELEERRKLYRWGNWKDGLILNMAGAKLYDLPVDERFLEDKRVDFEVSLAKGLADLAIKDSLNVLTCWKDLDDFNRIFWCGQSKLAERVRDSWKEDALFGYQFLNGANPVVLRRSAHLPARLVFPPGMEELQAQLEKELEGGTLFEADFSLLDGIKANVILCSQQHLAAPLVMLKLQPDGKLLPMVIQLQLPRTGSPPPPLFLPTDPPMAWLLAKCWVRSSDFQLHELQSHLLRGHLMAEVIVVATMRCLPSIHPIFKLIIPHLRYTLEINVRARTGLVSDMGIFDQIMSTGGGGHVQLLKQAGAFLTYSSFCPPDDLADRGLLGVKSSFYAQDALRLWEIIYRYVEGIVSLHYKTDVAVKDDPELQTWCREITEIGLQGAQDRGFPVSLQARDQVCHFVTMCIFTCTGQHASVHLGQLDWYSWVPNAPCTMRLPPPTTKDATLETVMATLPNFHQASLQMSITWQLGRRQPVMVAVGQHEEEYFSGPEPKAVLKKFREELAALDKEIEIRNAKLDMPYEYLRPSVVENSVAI
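Inhibition is scored from a chromogenic endpoint. After 15 min enzyme-compound contact, arachidonic acid (50 uM final) reacts 6 min with 40 nM 15hLO-1 at room temperature, then Fe-XO reagent is added for 30 min and absorbance ratio recorded.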
DNA Pol III inh = qHTS Assay for Inhibitors of DNA Polymerase III Holoenzyme System | Potency, µM (doses to about 57.1 µM), without a hit: at the highest dose activity change, negative = inhibition | 71,000 tested, 0.25% active | reconstituted DNA polymerase III holoenzyme replication, biochemical; also: potency is read from the fitted curve at half-maximal effect; % is scaled to controls: 0 for no effect and ±100 for the full control effect
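Reconstituted *E. coli* holoenzyme (0.35 nM Pol III, 1 nM beta, 154 nM SSB, 2 nM primase) was preincubated with compound for 15 min at RT. Synthesis on 1.4 nM ssM13Gori ran 35 min, then was stopped with PicoGreen/EDTA and read as dsDNA fluorescence.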
15-hLO-2 inh = qHTS Assay for Inhibitors of 15-hLO-2 (15-human lipoxygenase 2); Polyunsaturated fatty acid lipoxygenase ALOX15B (Homo sapiens), O15296; purified 15hLO-2, xylenol orange hydroperoxide absorbance; Potency, µM (titrated, usually from 57.1 µM), inactives show top-dose activity change, negative = inhibition, usual class: inhibitors; 110,000 tested, 0.56% active; AID 881, 2007; also: potency is read from the fitted curve at half-maximal effect; % is scaled to controls: 0 for no effect and ±100 for the full control effect; nearly all actives have a fitted effect of over 60% in size
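Purified human 15hLO-2 (50 nM final) preincubated with compounds 15 min at room temperature in 25 mM Hepes pH 7.5, 0.01% Triton X-100, then 45 uM arachidonic acid added for 90 min; hydroperoxide detected via ferrous/xylenol orange, 573/405 nm absorbance ratio.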
BRCT PPI red = qHTS Assay for Inhibitors of BRCT-Phosphoprotein Interaction (Red Fluorophore); Breast cancer type 1 susceptibility protein (Homo sapiens), P38398; BRCT-phosphopeptide binding, red fluorescence polarization; Potency, µM (titrated, usually from 76.9 µM), for the others: at the highest dose activity change, negative = inhibition, most hits filed as inhibitors; 75,000 tested, 0.03% active; also: % is scaled to controls: 0 for no effect and ±100 for the full control effect
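Rhodamine-labelled pBACH1 10-mer (100 nM) bound to BRCT domain (100 nM) at pH 7.3; compounds incubated 12 min room temperature, polarization read. Free peptide defines full inhibition; unlabelled decapeptide titrated as control.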
TsaE inh = qHTS Assay for Inhibitors of YjeE. tRNA threonylcarbamoyladenosine biosynthesis protein TsaE (Escherichia coli (strain …. 71,000 tested, 0.05% active. purified YjeE enzyme, qHTS inhibition assay. Potency, µM
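Fluorescence polarization of a BODIPY Texas Red–ADP probe (2 uM) bound to purified YjeE (10 uM) was read after 15 min room-temperature incubation with compounds. Loss of polarization marks inhibitors; ADP serves as titrated control.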
An asterisk follows results filed as active; i = inactive; u = inconclusive; x = no result shown; [ ] = remark or other dose. Calls follow the shape of the dose curve; as a rule, active = well fitted curve in the direction sought with a large enough effect; inconclusive = small, poorly fitted or top-dose-only effect, or another doubt; inactive = no such curve, though single readings can be large; an effect the other way counts as inactive or inconclusive.

SMILES | BRCT inh green | ALOX15 inhib | DNA Pol III inh | 15-hLO-2 inh | BRCT PPI red | TsaE inh
N#Cc1c(-c2ccccc2)cc(C2CC2)nc1SCC(=O)c1cccs1 | x | x | x | -5.9% | x | x
O=C(/C=C/c1ccc(O)c(O)c1)O[C@@H](C(=O)O)[C@@H](OC(=O)/C=C/c1ccc(O)c(O)c1)C(=O)O | -1.4% | u | -6.4% | 9.3% | -0.8% | i
CC(C)NCC(O)Cn1c2c(c3ccccc31)CCc1c-2cnn1-c1ccccc1 (stereo not drawn) | -3.1% | 12.6µM* | -8.1% | -5.3% | -3.9% | i
O=C(O)CCCN1CCCCC1 | 1.1%[15.4 µM] | 1.5%[11.4 µM] | -6.4%[11.4 µM] | 0.2%[11.4 µM] | -2.5%[15.4 µM] | i
CCOC(=O)c1c(NC(=O)OC)sc2c1CCC2 | 0.2% | -13.1% | -3.3% | -3.1% | -0.8% | i
CCCN(CCC)c1nc(NC2CCN(C(=O)OCC)CC2)nc(OC)n1 | -3.0% | 31.6µM* | -3.1% | 57.2% | -1.1% | i
COC(=O)CN1C(=O)S/C(=C/c2ccc(N3CCCCC3)o2)C1=O | x | x | x | 12.6µM* | x | x
CCOC(=O)c1ccc(COC(=O)c2ccc3c(c2)-c2ccccc2C3=O)cc1 | x | x | x | 9.3% | x | x
NC(=O)c1cccc2c3c([nH]c12)CCCC3 | -4.2% | 3.16µM* | 1.8% | -9.6% | -1.0% | i
CC1=C(C(=O)Nc2ccccc2)C(c2ccco2)NC(=S)N1 (stereo not drawn) | x | x | x | -2.9% | x | x
CCCC(=O)Nc1sc2c(c1C#N)CCCC2 | x | x | x | -8.2% | x | x
CC1CCN(CC(=O)Nc2sc3c(c2C#N)CCC3)CC1 | 22.5% | 25.1µM* | -0.9% | -13.9% | 0.0% | i
C[C@@H](COc1ccc(/C=C\c2ccccc2)cc1)[N+](C)(C)C | -2.3% | -16.3% | -0.5% | -7.1% | 1.7% | i
O=C(NCCCO)Nc1ccc2nc(-c3ccco3)c(-c3ccco3)nc2c1 | x | x | x | -17.4% | x | x
Cc1ccc(NC(=O)CSCC(N)=O)cc1C | -0.2% | 6.31µM* | -12.0% | 1.9% | 0.2% | i
O=S(=O)(O)c1cc(O)c2c(N=Cc3ccccc3O)cc(S(=O)(=O)O)cc2c1 | -0.5%[15.4 µM] | -10.1%[11.4 µM] | -17.2%[11.4 µM] | 32.0%[11.4 µM] | 3.4%[15.4 µM] | i
COc1ccc(CCNC(=O)c2ccc3nc(-c4ccco4)c(-c4ccco4)nc3c2)cc1OC | -1.7% | 7.94µM* | 0.8% | u | -0.6% | i
COc1ccc(-n2nc3cc(C)c(N)c(Br)c3n2)cc1 | 0.6% | 15.8µM* | -10.1% | 10µM* | -0.7% | i
CCOC(=O)c1cc(-c2ccc(/C=C3/C(=O)NC(=O)C(C#N)=C3C)o2)ccc1Cl | x | x | x | 25.1µM* | x | x
C=CCN1CCc2c(cc(O)c(O)c2Br)[C@H](c2ccccc2)C1 | -1.6% | u | -11.7% | u | -2.2% | i
COCc1cc(C)nc2sc(C(=O)N3CCN(c4ccccc4)CC3)c(N)c12 | -2.5% | 6.31µM* | -5.9% | 2.9% | 0.0% | i
Cc1ccccc1NC(=O)CSc1nnc(-c2ccco2)c(-c2ccco2)n1 | x | x | x | -0.1% | x | x
c1csc(CNc2cc(-c3ccoc3)ncn2)c1 | -2.9% | 15.9% | -3.8% | 7.2% | -2.0% | i
